Experimental data from PubChem BioAssay (Tox21).
Inconclusive results are not listed. The source made the active and inactive calls. Unless noted, the call rests on the fitted dose curve; in most records, active means well fitted curve in the direction sought with a large enough effect in the repeat runs; inconclusive means weak or mixed curves; inactive means no such curve, though single readings can be large; an effect the other way counts as inactive or inconclusive.

Experiments:
[1] = qHTS assay to identify small molecule agonists of the estrogen receptor alpha (ER-alpha) signaling pathway in the presence of an antagonist - cell viability counter screen (AID 1259386);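 further: series mostly up to about 92 µM; cells exposed to compounds for 22 h at 37 °C before the viability read; nearly all actives have a fitted effect of over 30% in size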
In short: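 VM7Luc4E2, stripped-serum pre-culture 5 d; 24hr plating; +ICI-182,780 10.0nM final; cpds 15 conc, 22hr, 37C/5% CO2; CellTiter-Fluor added at 21hr, fluorescence 1hr later.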

[2] = biological target: Progesterone receptor (Homo sapiens) (UniProt P06401); experiment: qHTS assay to identify small molecule agonists of the progesterone receptor (PR) signaling pathway (AID 1346784; calls by dose curve; further: nearly all actives have a fitted effect of over 30% in size)
Progesterone receptor (Homo sapiens), sequence (P06401 whole entry, looked up): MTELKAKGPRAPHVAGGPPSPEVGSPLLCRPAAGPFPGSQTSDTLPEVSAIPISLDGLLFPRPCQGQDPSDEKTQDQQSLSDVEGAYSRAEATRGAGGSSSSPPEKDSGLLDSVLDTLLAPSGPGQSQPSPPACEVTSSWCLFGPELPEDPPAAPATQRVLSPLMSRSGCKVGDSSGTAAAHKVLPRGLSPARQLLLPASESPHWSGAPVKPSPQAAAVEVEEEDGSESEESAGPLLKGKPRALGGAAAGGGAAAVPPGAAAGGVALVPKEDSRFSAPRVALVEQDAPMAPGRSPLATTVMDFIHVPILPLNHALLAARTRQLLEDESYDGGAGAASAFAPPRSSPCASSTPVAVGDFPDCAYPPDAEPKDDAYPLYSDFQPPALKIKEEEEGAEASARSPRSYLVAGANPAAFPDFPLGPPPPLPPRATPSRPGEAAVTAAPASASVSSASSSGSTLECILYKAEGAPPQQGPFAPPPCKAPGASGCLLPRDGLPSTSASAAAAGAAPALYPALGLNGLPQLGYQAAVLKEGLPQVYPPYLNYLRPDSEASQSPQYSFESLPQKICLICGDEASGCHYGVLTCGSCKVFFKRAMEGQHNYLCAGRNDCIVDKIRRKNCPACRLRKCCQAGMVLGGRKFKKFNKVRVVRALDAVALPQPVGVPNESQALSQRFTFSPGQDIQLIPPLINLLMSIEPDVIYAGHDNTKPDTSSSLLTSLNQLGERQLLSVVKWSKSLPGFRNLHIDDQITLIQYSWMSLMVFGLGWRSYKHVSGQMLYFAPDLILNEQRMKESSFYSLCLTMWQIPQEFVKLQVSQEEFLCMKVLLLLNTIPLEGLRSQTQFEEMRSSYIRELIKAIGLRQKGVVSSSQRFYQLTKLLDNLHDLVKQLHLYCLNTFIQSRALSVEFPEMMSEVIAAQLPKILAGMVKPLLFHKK
In short: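 PR-UAS-bla HEK 293T cells carrying a UAS-driven beta-lactamase reporter were seeded in medium with 2% charcoal-stripped FBS, preincubated 6 hr at 37C, then exposed to compounds in DMSO for 16 hr; agonism was read by LiveBLAzer B/G FRET fluorescence.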

[3] = qHTS assay to identify small molecule antagonists of the progesterone receptor (PR) signaling pathway - cell viability counter screen (AID 1346798); further: series mostly up to about 92 µM; nearly all actives have a fitted effect of over 50% in size
In short: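 PR-UAS-bla HEK293T cells in medium with 2% charcoal-stripped FBS were treated with compounds plus R5020 for 16 hr at 37C. Cell viability was then read by CellTiter-Glo luminescence after 30 min at room temperature in the same wells.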

[4] = qHTS assay to identify small molecule agonists of the progesterone receptor (PR) signaling pathway - cell viability counter screen (AID 1346799; calls by dose curve; further: nearly all actives have a fitted effect of over 45% in size)
In short: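 PR-UAS-bla HEK293T cells, 3,000 per well in medium with 2% charcoal-stripped FBS, were preincubated 6 hr at 37C, then exposed to compounds for 16 hr; viability was read as CellTiter-Glo luminescence after 30 min at room temperature.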

[5] = qHTS assay to identify small molecule antagonists of the TGF-beta/Smad signaling pathway - cell viability counter screen (AID 1346824); further: nearly all actives have a fitted effect of over 50% in size
In short: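 SBE-bla HEK 293T cells, incubated overnight, then compound plus 0.25 ng/mL TGF-beta1 (stock added) for 5 hr at 37 C. Viability was read in the same wells by CellTiter-Glo luminescence after 30 min at room temperature.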

[6] = qHTS assay to identify small molecule agonists of the TGF-beta/Smad signaling pathway - cell viability counter screen (AID 1346829); further: top concentration of the series differs between compounds; nearly all actives have a fitted effect of over 45% in size
In short: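 CellTiter-Glo luminescence readout; SBE-bla HEK 293T cells, overnight plating, compound 5 hr at 37 C/5% CO2, then bla substrate 2 hr RT, then CellTiter-Glo 30 min RT.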

[7] = qHTS assay to identify small molecule agonists of the TGF-beta/Smad signaling pathway (AID 1346859; active means well fitted activation curve with a large enough effect in the signal ratio in the repeat runs, not every such curve was filed as active; the % refers to the signal ratio; further: series mostly up to about 77 µM)
In short: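 HEK 293T cells stably carrying a beta-lactamase reporter driven by the Smad binding element were seeded overnight, exposed to DMSO-dissolved compounds for 5 hr at 37 C, 5% CO2, then loaded with FRET substrate for 2 hr at room temperature.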

[8] = biological target: Thyrotropin-releasing hormone receptor (Homo sapiens) (UniProt P34981); experiment: qHTS assay to identify small molecule antagonists of the thyrotropin-releasing hormone receptor (TRHR) signaling pathway (AID 1346877; active means well fitted inhibition curve with a large enough effect in the repeat runs, not every such curve was filed as active; further: series mostly up to about 51 µM)
Thyrotropin-releasing hormone receptor (Homo sapiens), sequence (P34981 whole entry, looked up): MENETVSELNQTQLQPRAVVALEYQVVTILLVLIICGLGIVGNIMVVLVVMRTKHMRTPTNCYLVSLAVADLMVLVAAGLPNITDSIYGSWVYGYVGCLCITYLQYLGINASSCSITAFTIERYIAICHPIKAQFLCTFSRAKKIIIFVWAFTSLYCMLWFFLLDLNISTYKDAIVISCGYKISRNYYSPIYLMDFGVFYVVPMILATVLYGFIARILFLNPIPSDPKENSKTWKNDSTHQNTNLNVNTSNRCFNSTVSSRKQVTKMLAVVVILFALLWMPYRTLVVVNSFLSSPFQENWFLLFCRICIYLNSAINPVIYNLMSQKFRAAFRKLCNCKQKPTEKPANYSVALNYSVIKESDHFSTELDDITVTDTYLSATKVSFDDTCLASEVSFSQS
In short: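 Intracellular calcium fluorescence, read kinetically every second over 3 min, reports TRH-evoked signalling in HEK293 cells carrying TRHR. Test compounds were added 5 min ahead of a 1 nM TRH challenge.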

[9] = biological target: Thyrotropin-releasing hormone receptor (Homo sapiens) (UniProt P34981); experiment: qHTS assay to identify small molecule agonists of the thyrotropin-releasing hormone receptor (TRHR) signaling pathway (AID 1346891; calls by dose curve; further: series mostly up to about 58 µM)
In short: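 TRHR-expressing HEK293 cells were plated 18 h at 37 °C/5% CO2, loaded with calcium dye 2 h at 37 °C, then given compound in DMSO; fluorescence was read kinetically for 3 min at 1 s intervals.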

[10] = Human pregnane X receptor (PXR) small molecule agonists, qHTS cell viability counter screen (AID 1346977); further: nearly all actives have a fitted effect of over 50% in size
In short: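 PXR-Luc HepG2 cells in medium with 5% charcoal-stripped FBS were pre-incubated 5hr, then exposed to compounds for 24hr at 37C. Viability was read in the same wells by CellTiter-Fluor fluorescence, reagent added after 23hr with a 1hr incubation.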

[11] = Caspase-3/7 induction in HepG2 cells by small molecules, qHTS assay (AID 1346978); further: nearly all actives have a fitted effect of over 15% in size
In short: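 Wild-type HepG2 cells, 2,000/well, settled 5 hr at 37 C and 5% CO2, then compound-treated for 17 hr; caspase-3/7 activity read by luminescent Caspase-Glo 3/7 after 30 min at room temperature.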

[12] = Caspase-3/7 induction in CHO-K1 cells by small molecules, qHTS assay (AID 1346980); further: nearly all actives have a fitted effect of over 15% in size
In short: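 Wild-type CHO-K1 cells exposed to compounds for 17hr at 37 C, 5% CO2. Caspase-3/7 activity then measured by Caspase-Glo 3/7 luminescence after 30min at room temperature.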

[13] = Caspase-3/7 induction in HepG2 cells by small molecules, qHTS cell viability counter screen (AID 1346981); further: series mostly up to about 92 µM; nearly all actives have a fitted effect of over 30% in size
In short: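 HepG2, WT, 2,000 cells/well; 5 hr pre-incubation 37 C/5% CO2; compound pin-transferred from DMSO; 16 hr exposure; CellTiter-Fluor, 1 hr; fluorescence read.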

[14] = biological target: Nuclear receptor subfamily 1 group I member 2 (Homo sapiens) (UniProt O75469); experiment: Human pregnane X receptor (PXR) small molecule agonists, qHTS assay (AID 1346982); further: nearly all actives have a fitted effect of over 35% in size
Nuclear receptor subfamily 1 group I member 2 (Homo sapiens), sequence (O75469 whole entry, looked up): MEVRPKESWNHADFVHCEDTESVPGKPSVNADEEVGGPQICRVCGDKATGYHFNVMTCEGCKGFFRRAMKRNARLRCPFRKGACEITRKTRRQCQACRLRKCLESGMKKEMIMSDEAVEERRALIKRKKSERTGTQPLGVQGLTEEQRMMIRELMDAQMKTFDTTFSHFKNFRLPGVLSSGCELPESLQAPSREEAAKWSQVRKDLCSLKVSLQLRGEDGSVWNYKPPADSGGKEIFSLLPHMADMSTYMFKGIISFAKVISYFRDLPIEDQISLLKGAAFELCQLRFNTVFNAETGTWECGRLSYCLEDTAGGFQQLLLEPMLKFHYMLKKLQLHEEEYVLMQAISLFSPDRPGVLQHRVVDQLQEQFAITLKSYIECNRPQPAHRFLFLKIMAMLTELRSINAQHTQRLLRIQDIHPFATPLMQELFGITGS
In short: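 Luciferase signal from ONE-Glo (30 min, room temperature) measured activation of hPXR-driven CYP3A4 reporter expression in PXR-Luc HepG2 cells treated with compounds for 24 hr at 37 C.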

[15] = Caspase-3/7 induction in CHO-K1 cells by small molecules, qHTS cell viability counter screen (AID 1346979); further: nearly all actives have a fitted effect of over 35% in size
In short: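 Wild-type CHO-K1 cells were seeded at 1,500 per well, rested 5hr at 37 C, then exposed to compounds in DMSO. After 16hr, CellTiter-Fluor reagent was added and fluorescence read 1hr later as the viability measure.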

[16] = qHTS assay to identify small molecule agonists or antagonists of the thyroid stimulating hormone receptor (TSHR) signaling pathway - wild type cell line counter screen (AID 1259384; calls by dose curve)
In short: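 Wild-type Hek293 cells, 800/well, 18 h at 37C, then compound with Ro20-1724 for 30 min RT. cAMP by HTRF (cAMP-d2/anti-cAMP cryptate), 1 h RT, fluorescence read. 15 concentrations, triplicates.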

[17] = biological target: Progesterone receptor (Homo sapiens) (UniProt P06401); experiment: qHTS assay to identify small molecule antagonists of the progesterone receptor (PR) signaling pathway (AID 1346795; active means well fitted inhibition curve with a large enough effect in the signal ratio in the repeat runs, not every such curve was filed as active; the % refers to the signal ratio)
In short: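 PR-UAS-bla HEK293T cells carrying a UAS-driven beta-lactamase reporter were plated in medium with 2% charcoal-stripped FBS and rested 6 hr at 37C. Compounds were added with 1 nM R5020 (final) for 16 hr, then FRET substrate loaded 2 hr at room temperature.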

Measured: Potency

CNC(=O)c1c(I)c(NC(C)=O)c(I)c(C(=O)O)c1I
not listed: [15] | [16] | [17]
inactive: all other assays above

N#Cc1ccccc1C#N
not listed: [2] | [6] | [14] | [16] | [17]
inactive: all other assays above

CC(=O)SC[C@@H](C)C(=O)N1CCC[C@H]1C(=O)N[C@@H](Cc1ccccc1)C(=O)O
not listed: [12] | [17]
inactive: all other assays above

O=C(O)CCC(=O)Nc1ccc(S(=O)(=O)Nc2nccs2)cc1
not listed: [3] | [6] | [9] | [14] | [16] | [17]
inactive: all other assays above

O=c1[nH]c(=O)c2cn[nH]c2[nH]1
not listed: [10] | [12] | [14] | [16]
inactive: all other assays above
